The full list was thinned out, with hits kept by preference.
ERK EGF block – qHTS Assay for Inhibitors of the ERK Signaling Pathway using a Homogeneous Screening Assay; Stimulation with EGF | HEK293-V1b, EGF-stimulated phospho-ERK AlphaScreen | Potency, µM (series often up to 11.5 µM), without a hit: top-dose activity change, negative = inhibition, actives largely listed as inhibitors | 0.41% of 130,000 active; active means well fitted inhibition curve with a large enough effect;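 further: plate controls were stimulated vehicle wells for no effect and unstimulated vehicle basal for full effect; nearly all actives have a fitted effect of over 55% in size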
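Cell line HEK293 (stable V1b), low serum overnight. Pretreatment: compound 30 min, 37C. EGF 25 nM, 5 min. Detection: SureFire AlphaScreen, 5 h RT. AC50 via standard Hill equation.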
Starred values were filed as active, the others as inactive; ! = a repeat was not active; [ ] = another dose, or the depositor's remark. Potency means the concentration at half of the fitted maximal effect.

SMILES	ERK EGF block
Oc1cc2c(cc1O)C1c3ccc(O)c(O)c3OCC1(O)C2 (stereo not given)	11.2µM*!
CC1(COc2ccc(CC3SC(=O)NC3=O)cc2)CCCCC1 (stereo not given)	5.8%
Cc1cc2c(Nc3ccccc3)ncnc2s1	14.1µM*
CCCCC[C@H](O)/C=C\[C@H]1[C@H](C/C=C\CCCC(=O)O)[C@@H](O)C[C@H]1O (tested in a mixture with another compound)	1.7%[25.7 µM]
COc1ccc(Cc2nc(-c3cccs3)no2)cc1	1.1%
NCCC[C@H](N)CC(=O)N[C@H]1CNC(=O)[C@@H]([C@@H]2C[C@H](O)N=C(N)N2)NC(=O)/C(=C/NC(N)=O)NC(=O)[C@@H](CO)NC(=O)[C@@H](CO)NC1=O	-8.8%[25.7 µM]
CCOC(=O)N1CCC(=NNc2nc3ccccc3s2)CC1	4.5%[57.5 µM]
COc1ccc(-c2cn[nH]c2-c2ccc(OCc3ccccc3)cc2O)cc1	22.4µM*
CCOc1cc(/C=N/N=C(N)N)ccc1OCc1ccc(Cl)cc1	31.6µM*
O=C(Nc1ccccc1)NN1CC(=O)N(c2ccc(Cl)cc2)CC1=O	-24.1%[57.5 µM]
COc1cccc([C@@H]2Oc3ccc(Br)cc3C[C@H]2OC(=O)Nc2ccc(OC(F)F)cc2)c1	-2.7%
NC(N)=NCCC[C@H](NC(=O)CC1(CC(=O)N2CCN(C3c4ccccc4NC(=O)c4ccccc43)CC2)CCCC1)C(=O)NCCn1c(=O)n(-c2ccccc2)n(-c2ccccc2)c1=O (stereo not given in full)	2.5%
CCC/C=C(\CCC)C(NS(=O)(=O)c1ccccc1)c1ccc(C(F)(F)F)cc1 (stereo not given)	-8.2%
COC(=O)CNC(=O)C1(C)C=CC2(CCCCC2)N1C(C)=O (stereo not given)	0.9%
CC(=O)Nc1ccc(S(=O)(=O)N2c3ccccc3C(C)=CC2(C)C)cc1	1.5%
O=C1C=CC2=C3c4cc(O)c(O)cc4C[C@@]3(O)COC2=C1	0.7%
COc1ccc(C2=C(Nc3ccccc3)c3ccccc3C2=O)cc1	-1.7%
O=c1c(-c2cc(O)c(O)c(O)c2)coc2cc(O)c(O)c(O)c12	18.3%
CN1CCN(CC(O)COCCOc2ccc(Br)cc2)CC1 (stereo not given)	-3.0%
Cc1ccc2ncnc(Nc3ccccc3)c2c1	3.55µM*
CCOc1ncnc2c1[nH]c1ccccc12	-9.1%[57.5 µM]
COC(=O)C1C(O)CC[C@H]2CN3CCc4c([nH]c5ccccc45)C3C[C@H]12 (stereo not given in full)	22.4%
CN(C)c1ccc(/C=C/C(=O)c2cc(Cl)ccc2O)cc1	14.1µM*
CCCCCCCC/C=C\CCCCCCCC(N)=O	0.7%
Cc1ccc(/C=N/Nc2ncnc3nc[nH]c23)cc1	8.8%[57.5 µM]
SMILES	ERK EGF block
COC(=O)C/C=C/[C@@H](C)[C@@H](Cc1ccccc1Br)OC	0.0%
COC(=O)N1CCC2(CCN(C(=O)NC(C)C)CC2)CC1	-0.9%
CN(C)c1ccc(-c2nc(N3CCNCC3)c3ccccc3n2)cc1	10.7%
O=C1/C(=C/c2ccncc2)CCC/C1=C\c1ccncc1	22.4µM*
OC(CN1CCNCC1)Cn1c2ccc(Br)cc2c2cc(Br)ccc21 (stereo not given)	28.2µM*
COC(=O)CC1C(C)(C)C(O)C2CC3=C4C=C(OC)OC(c5ccoc5)[C@]4(C)CCC3[C@@]1(C)C2=O (stereo not given in full)	9.3%
COc1ccc2[nH]cc(CCNc3nc(-c4ccoc4)nc4ccccc34)c2c1	34.6%
O=C(c1cccc(F)c1)N1CCC2(CCN(Cc3cc(C(F)(F)F)cc(C(F)(F)F)c3)CC2)CC1	0.7%
CC(=O)NCC(=O)N[C@H](CCC(=O)O)C(=O)O	0.2%
C[n+]1c(/C=C/c2ccc3c(c2)OCO3)ccc2ccccc21	-2.4%
COc1ccc(-c2nc(-c3cccc([N+](=O)[O-])c3O)cc(=O)o2)cc1OC	1.6%
OCCCNc1ncnc2sc(-c3ccccc3)cc12	5.9%
O=C(Nc1ccc(N2CCN(c3ccc(C(F)(F)F)cn3)CC2)nc1)c1cccs1	-4.0%[57.5 µM]
COc1ccc(NS(=O)(=O)c2ccc(I)cc2)cc1N1CCN(C)CC1	-7.6%
COc1ccc2c(c1O)C(=O)c1ccccc1C2=O	-7.7%[57.5 µM]
CCOc1ccc(Nc2ncnc3ccc([N+](=O)[O-])cc23)cc1	-6.7%
COc1ccc(Nc2ncnc3c2cnn3-c2cccc(C)c2)cc1OC	-8.5%[57.5 µM]
CCNc1ncc2nc(-c3ccc(F)cc3)c(=O)n(CCC#N)c2n1	-32.5%
Nc1nc2c(c(=O)[nH]1)N=C(CNc1ccc(C(=O)NC(CCC(=O)O)C(=O)O)cc1)CN2 (stereo not given)	5.6%
O=c1c(-c2ccc(Cl)cc2)nc2cncnc2n1Cc1ccccc1Cl	-6.7%
Cc1cc(C)c(C(=O)COC(=O)CCNS(=O)(=O)c2c(Cl)cccc2Cl)cc1C	0.7%
CN(C)S(=O)(=O)c1cccc(-c2csc(N/N=C/c3ccco3)n2)c1	22.4µM*
COc1c(C2=CC(=O)N(C)C2=O)c2c(n1C)C(=O)c1ccccc1C2=O	-4.8%
Cc1csc2c(N3CCN(C(=O)c4ccc(C(C)(C)C)cc4)CC3)ncnc12	28.2µM*
CC(=O)Nc1ccc(/C=N/Nc2nc3ccccc3s2)cc1	-5.5%[57.5 µM]
SMILES	ERK EGF block
CN1CCN(CC(=O)NN2CC(=O)N(c3ccc(F)cc3)CC2=O)CC1	1.7%[57.5 µM]
CCCCCCCCCCCCCCCCOC[C@H](COP(=O)([O-])OCC[N+](C)(C)C)OC(=O)NC	-3.3%
CCOC(=O)/C(C#N)=C/C=C1\C=Cc2ccccc2N1CC	15.8µM*
COc1ccc(NC(=O)N2CC[C@@]3(CCCNC3)C2)cc1	0.9%
CCCC[C@@H]1C[C@H]1C(NS(=O)(=O)c1cccc2cccnc12)c1ccc(-c2ccccc2)cc1 (stereo not given in full)	-0.2%
CN=c1scc(-c2ccccc2F)n1/N=C/c1ccc(O)c(O)c1O	28.2µM*
O=C(c1csnn1)N1CCC2(CC1)CN(c1cccc(-c3ccccc3)c1)C2	-4.5%
COCCn1c(=O)c(-c2cc(F)cc(F)c2)nc2cnc(Oc3cccc(Cl)c3)nc21	-17.1%
COc1ccccc1CNc1ncncc1-c1ccoc1	26.5%
COC(=O)N1C(c2ccccc2)=Cc2ccccc2C1C1(C(=O)OC)CCCC1=O (stereo not given)	-6.2%
O=C(Cc1ccc(Cl)c(Cl)c1)OCCN1CCCC1	3.3%
COc1cc([C@@H]2c3cc4c(cc3C(OC3OC5COC(C)OC5C(O)C3O)C3COC(=O)[C@@H]32)OCO4)cc(OC)c1O (stereo not given in full)	0.8%
CC1C(NC(=O)/C(=N/OC(C)(C)C(=O)O)c2csc(N)n2)C(=O)N1S(=O)(=O)O (stereo not given)	4.9%
C=CCC(Nc1ccc(OC)cc1)(C(=O)OCC)c1ccccc1 (stereo not given)	-9.8%
CC[n+]1ccc(/C=C/c2ccc(N(C)C)cc2)c2ccccc21	14.1µM*
Cc1noc(C)c1C(=O)OCC(=O)C12CC3CC(CC(C3)C1)C2	10.5%
COc1ccccc1S(=O)(=O)c1ccccc1[N+](=O)[O-]	-11.0%
C[C@@H](Oc1ccc(Oc2cnc3ccc(Cl)cc3n2)cc1)C(=O)O	5.9%
CC(Cc1ccccc1)C(=O)NCC1CC1 (stereo not given)	9.4%
CN(C)c1ccc(/C=C2/C(=O)Nc3ccccc32)cc1	-2.0%
Cc1[nH]n(-c2ccccc2)c(=O)c1N=O	-7.7%
COC(=O)[C@@]1(Cc2ccc(OC)cc2)[C@H]2c3cc(C(=O)N(C)C)n(CCc4c[nH]c5ccc(O)cc45)c3C[C@H]2CN1C(=O)c1ccccc1	-6.5%
NS(=O)(=O)c1cc2c(cc1Cl)N[C@@H]([C@@H]1C[C@@H]3C=C[C@H]1C3)NS2(=O)=O	-9.5%
O=C1C=C(O)c2c(O)cccc2C1=O	-7.5%[57.5 µM]
NC(=S)NCCCC(N)C(=O)O (stereo not given)	2.7%
Nc1nc(-c2ccccc2)c(N=Nc2ccccc2Cl)s1	17.8µM*
CN(C)c1ccc(NC2=C(Cl)C(=O)c3ccccc3C2=O)cc1	14.1µM*
O=C1c2ccccc2C(=O)c2c([N+](=O)[O-])ccc(O)c21	-13.8%[57.5 µM]
COc1ccc(N=c2oc3cc(O)ccc3cc2C(=O)Nc2ccccn2)cc1OC	28.2µM*

Bioassay records from PubChem.
